± gives the standard deviation.
Tests used:
Conditions in all cases: modulator concentration 10 µM
[1] = system: RAW-Dual (murine macrophage reporter line); experiment: NF-kB reporter (SEAP) activity fold change vs agonist alone; higher = enhanced NF-kB activity
How it was run: (§1)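 Overnight stimulation with a PRR agonist followed pre-incubation for 1 hour at 37 °C with compound at 10 μM final. This was done in RAW-Dual murine macrophage reporter cells seeded at 50 000 per well in 384-well plates. NF-κB (SEAP, QUANTI-Blue absorbance at 620 nm) and IRF (Lucia luciferase, QUANTI-Luc luminescence) were read from the supernatant. Each reporter's fold change relative to the mean agonist-only control on the same plate was averaged over replicate plates.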

[2] = system: RAW-Dual (murine macrophage reporter line); experiment: IRF reporter (Lucia luciferase) activity fold change vs agonist alone; higher = enhanced IRF activity
How it was run: as §1

[3] = system: RAW-Dual (murine macrophage reporter line); experiment: viability score (confluency relative to resting cells, overnight) (fraction); higher = more viable, active = viable (0.7 or more)
How it was run: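 Confluency was the readout: RAW-Dual macrophages were imaged with IncuCyte after an overnight exposure to compound at 10 μM final. IncuCyte software produced two masks over all imaged wells. The viability score expresses confluency against resting cells, and both masks had to exceed 70% of resting cells for a compound to meet the cutoff.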

[4] = agonist: CpG ODN 1826 0.5 ug/mL

| Compound | NF-kB reporter [1, 4] | NF-kB reporter ([1]; agonist: LPS 0.1 ug/mL) | NF-kB reporter ([1]; agonist: MPLA […]) | IRF reporter ([2]; agonist: 3'3'-cGAMP 10 ug/mL) | IRF reporter ([2]; agonist: LPS 0.1 ug/mL) | IRF reporter ([2]; agonist: MPLA […]) | viability score [3] |
| --- | --- | --- | --- | --- | --- | --- | --- |
| CN1CCN2c3ncccc3Cc3ccccc3C2C1 (centres undefined) | 0.912 ± 0.17 | 1.07 ± 0.22 | 1.71 ± 0.85 | 0.861 ± 0.036 | 1.42 ± 0.3 | 1.18 ± 0.21 | 0.998 (active) |
| COC(=O)c1c(NC(=O)C2CCCCC2)sc2c1CC(C)(C)NC2(C)C | 1.12 ± 0.095 | 1.24 ± 0.1 | 1.47 ± 0.16 | 0.764 ± 0.08 | 1.06 ± 0.1 | 1.82 ± 0.38 | 0.419 (inactive) |
| Clc1cnc(NC2CCN(c3ncnc4c3CCCC4)CC2)nc1 | 0.969 ± 0.043 | 1.08 ± 0.089 | 1.55 ± 0.24 | 0.698 ± 0.032 | 1.16 ± 0.21 | 1.29 ± 0.47 | 0.954 (active) |
| Cc1cc(OCC(=O)Nc2ccc(Cl)c(C(F)(F)F)c2)ccc1Cl | 0.934 ± 0.079 | 0.942 ± 0.056 | 1.24 ± 0.11 | 1.02 ± 0.051 | 1.7 ± 0.1 | 1.83 ± 0.19 | 0.971 (active) |
| CCOC(=O)C(CCc1ccccc1)NC(C)C(=O)N1C(C(=O)O)CC2CCCCC21 (centres undefined) | 0.994 ± 0.11 | 0.925 ± 0.068 | 1.08 ± 0.1 | 0.953 ± 0.045 | 1.24 ± 0.2 | 1.27 ± 0.29 | 1.05 (active) |
| CSc1ccccc1NC(=O)C1CCCN(c2ccc(-n3cncn3)nn2)C1 (centres undefined) | 0.991 ± 0.073 | 1.04 ± 0.099 | 1.18 ± 0.063 | 0.973 ± 0.077 | 1.23 ± 0.22 | 1.43 ± 0.37 | 0.995 (active) |
| O=C(Nc1ccc(-c2cn3ccsc3n2)cc1)NC1CCCCC1 | 2.23 ± 0.14 | 1.16 ± 0.12 | 1.59 ± 0.11 | 0.5 ± 0.032 | 0.923 ± 0.086 | 1.22 ± 0.18 | 0.826 (active) |
| CC(=O)OCC(=O)NCCCOc1cccc(CN2CCCCC2)c1.Cl | 1.14 ± 0.19 | 1.21 ± 0.23 | 0.924 ± 0.056 | 0.951 ± 0.039 | 1.42 ± 0.13 | 1.11 ± 0.1 | 0.99 (active) |
| COc1ccccc1OCC(=O)NCC1CCN(C(C)C)CC1 | 1.12 ± 0.062 | 1.07 ± 0.099 | 0.92 ± 0.049 | 1.09 ± 0.099 | 1.13 ± 0.21 | 1.05 ± 0.34 | 0.991 (active) |
| CC(O)C(=O)O.CN1CCN(c2ccc3nc(-c4c(N)c5c(F)cccc5[nH]c4=O)[nH]c3c2)CC1 | 0.167 ± 0.011 | 0.107 ± 0.0086 | 0.294 ± 0.019 | 2.41 ± 0.23 | 0.434 ± 0.076 | 0.506 ± 0.084 | 0.966 (active) |
| O=C(O)C=C(CC(=O)O)C(=O)O | 1.02 ± 0.084 | 1.05 ± 0.074 | 0.946 ± 0.021 | 0.996 ± 0.12 | 0.971 ± 0.038 | 0.983 ± 0.092 | 1 (active) |
| COC(=O)c1cccc(Nc2nc(C=Cc3ccccc3)nc3ccccc23)c1 | 1.3 ± 0.12 | 1.28 ± 0.1 | 5.46 ± 0.19 | 0.658 ± 0.023 | 0.945 ± 0.14 | 5.98 ± 0.47 | 0.851 (active) |
| CCOC(=O)C1CCCN(S(=O)(=O)c2ccc(F)cc2)C1 (centres undefined) | 1.07 ± 0.12 | 1.1 ± 0.11 | 0.97 ± 0.059 | 0.964 ± 0.06 | 1.3 ± 0.18 | 1.02 ± 0.3 | 0.983 (active) |
| N=C(N)NCCN1CCCCCCC1.O=S(=O)(O)O | 1.25 ± 0.3 | 1.11 ± 0.088 | 1.24 ± 0.26 | 0.929 ± 0.032 | 1.27 ± 0.14 | 1.24 ± 0.12 | 0.993 (active) |
| Cc1cc(=O)[nH]c(=S)[nH]1 | 1.04 ± 0.09 | 1.02 ± 0.11 | 1 ± 0.035 | 0.99 ± 0.073 | 0.969 ± 0.084 | 1.01 ± 0.08 | 1 (active) |
| COc1ccc(C2CC(=O)C(=Cc3c[nH]c4ccccc34)C(=O)C2)cc1 (centres undefined) | 0.91 ± 0.055 | 1.04 ± 0.11 | 0.905 ± 0.08 | 0.76 ± 0.04 | 1.25 ± 0.11 | 1.1 ± 0.13 | 0.991 (active) |
| O=C(Cc1ccc([N+](=O)[O-])cc1)NN=Cc1cccnc1 | 1.05 ± 0.083 | 1.02 ± 0.074 | 0.972 ± 0.041 | 0.86 ± 0.066 | 1.09 ± 0.053 | 1.03 ± 0.14 | 1 (active) |
| CC(C)(C(=O)c1cccnc1)c1cccnc1 [Prestw-904] | 1.05 ± 0.092 | 0.894 ± 0.073 | 0.939 ± 0.057 | 0.995 ± 0.054 | 0.956 ± 0.12 | 0.901 ± 0.23 | 0.997 (active) |
| Cc1c(NC(=S)NC(=O)c2ccccc2[N+](=O)[O-])cccc1-c1nc2ccccc2s1 | 1.09 ± 0.087 | 1.07 ± 0.073 | 0.933 ± 0.064 | 0.88 ± 0.021 | 1.47 ± 0.2 | 1.07 ± 0.2 | 1.02 (active) |
| CN(C)C/C=C/C(=O)Nc1cc2c(Nc3ccc(F)c(Cl)c3)ncnc2cc1O[C@H]1CCOC1.O=C(O)/C=C\C(=O)O.O=C(O)/C=C\C(=O)O | 0.365 ± 0.017 | 0.661 ± 0.089 | 0.613 ± 0.034 | 0.418 ± 0.026 | 0.795 ± 0.17 | 0.855 ± 0.3 | 0.999 (active) |
| CC(=O)N=C1NC(=O)C(=Cc2ccc(C)o2)S1 | 0.92 ± 0.088 | 0.847 ± 0.067 | 0.965 ± 0.026 | 0.817 ± 0.065 | 0.895 ± 0.082 | 0.823 ± 0.083 | 0.995 (active) |
| O=C(O)c1cc2ccccc2[nH]1 | 1.02 ± 0.087 | 0.963 ± 0.08 | 1.02 ± 0.024 | 1.02 ± 0.071 | 0.975 ± 0.14 | 0.889 ± 0.23 | 1 (active) |
| O=[N+]([O-])c1ccc(N2CCOCC2)c(-c2nnn[nH]2)c1 | 0.98 ± 0.25 | 1.05 ± 0.11 | 0.918 ± 0.085 | 0.938 ± 0.045 | 1.11 ± 0.14 | 1.29 ± 0.17 | 0.996 (active) |
| CC1CN(Cc2ccccn2)CCC1=O (centres undefined) | 0.988 ± 0.11 | 0.993 ± 0.064 | 1.03 ± 0.062 | 0.978 ± 0.027 | 1.58 ± 0.23 | 1.17 ± 0.12 | 1.01 (active) |
| CCn1cc(C(=O)O)c(=O)c2cc(F)c(N3CCN(C)CC3)cc21.CS(=O)(=O)O | 1.12 ± 0.15 | 1.3 ± 0.22 | 0.938 ± 0.096 | 0.858 ± 0.037 | 1.45 ± 0.12 | 1.17 ± 0.11 | 0.986 (active) |
| CCN(CC)c1ccc(C=Nc2c(C)cc(C)cc2C)cc1 | 0.97 ± 0.08 | 1.03 ± 0.086 | 0.959 ± 0.054 | 0.894 ± 0.046 | 0.968 ± 0.063 | 0.94 ± 0.065 | 1 (active) |
| CCCN(CCC)C(=O)C1=Cc2ccc(-c3ccc(C(=O)N4CCCC4)cc3)cc2N=C(N)C1 | 0.432 ± 0.022 | 1.08 ± 0.17 | 1.12 ± 0.11 | 0.724 ± 0.034 | 1.29 ± 0.29 | 1.58 ± 0.49 | 0.957 (active) |

— the supplement of paper PMC10646978
